Screens from PubChem.
CYP2C9 inhib = human CYP2C9 inhibition. P11712. CYP2C9 Supersomes, luciferin-H conversion, luminescence. inhibition, % at 5 µM. actives 20% (n = 96,000). AID 777;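 active = blocking of liver enzyme CYP2C9 beyond about 50% at 5 µM, limit read from the data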
CD11b adhes enh = enhancers of human CD11b/CD18 binding to fibrinogen. P05107+P11215. K562 CD11b/CD18 adhesion to fibrinogen, ATPlite luminescence. activation, % at 10 µM. actives 0.07% (n = 93,000). AID 1499;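 active = 10 µM primary screen giving 50% or more activity, confirmed by 40% or more on retest at that dose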
CYP2C9 act = activators of human CYP2C9 | activation factor at 5 µM | actives 1.4% (n = 96,000) | recombinant CYP2C9, luciferin-H conversion, luminescence; stronger effect = higher value; factor 1 = untreated enzyme, 0 = blocked | P11712 | AID 1024;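 active = activation factor of 2 or more for CYP2C9 at a 5 µM dose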;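 note: 0 = sulfaphenazole-blocked wells and 1 = vehicle-only wells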
Mac1 fbg inh = blocks human CD11b/CD18 adhesion to fibrinogen; inhibition, % at 10 µM; AID 1497; actives 0.54% (n = 93,000); K562 CD11b/CD18 adhesion to fibrinogen, ATPlite luminescence; Mn2+ added to activate the integrin; P05107+P11215;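 active = primary inhibition of 50% or more at 10 µM, then 40% or more on retest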
CYP2C19 inhib = blocks human cytochrome P450 2C19 | P33261 | CYP2C19 Supersomes, luciferin-H EGE luminescence, 30 min | inhibition, % at 5 µM | actives 21% (n = 96,000) | AID 778;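 active = CYP2C19 inhibition above a set limit at 5 µM in the primary screen, cut at about 50% in these data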;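 note: plate controls were negative control wells for no effect and 2.5 mM tranylcypromine positive control for full effect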
Target sequence (P33261 whole entry, looked up): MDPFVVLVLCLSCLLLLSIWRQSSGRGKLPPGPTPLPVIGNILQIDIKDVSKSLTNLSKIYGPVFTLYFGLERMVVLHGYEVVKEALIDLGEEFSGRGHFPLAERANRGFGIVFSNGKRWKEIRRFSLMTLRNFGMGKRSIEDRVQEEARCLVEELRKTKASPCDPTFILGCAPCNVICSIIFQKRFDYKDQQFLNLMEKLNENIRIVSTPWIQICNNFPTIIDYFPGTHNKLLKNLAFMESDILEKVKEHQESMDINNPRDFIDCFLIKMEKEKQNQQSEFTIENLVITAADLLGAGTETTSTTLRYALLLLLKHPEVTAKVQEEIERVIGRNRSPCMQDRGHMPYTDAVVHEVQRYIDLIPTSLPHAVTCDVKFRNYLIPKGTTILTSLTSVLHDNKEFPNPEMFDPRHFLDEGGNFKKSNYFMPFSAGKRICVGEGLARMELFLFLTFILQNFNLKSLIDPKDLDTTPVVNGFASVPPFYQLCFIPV
CYP2C19 act = activators of human cytochrome P450 2C19; P33261; recombinant CYP2C19, luciferin-H EGE luminescence; stronger effect = higher value; 0 = fully inhibited enzyme, 1 = untreated enzyme; activation factor at 5 µM; 96,000 tested, under 10 active;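 active = activation factor of at least 2 at 5 µM in the primary screen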;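 note: 0 = wells with 2.5 mM tranylcypromine and 1 = vehicle-only wells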
* marks the source's active call; other numbers are inactive results; nt = no result shown. The list is not random: actives were taken first. Their share in the collection is about 28%.

SMILES | CYP2C9 inhib | CD11b adhes enh | CYP2C9 act | Mac1 fbg inh | CYP2C19 inhib | CYP2C19 act
O=C1CC(c2ccccc2)NC(=O)N1 (configuration not stated) | -1.8 | nt | 1 | nt | -0.9 | 1
Cc1ccc(C(c2nnnn2Cc2cccs2)N2CCN(C(=O)c3ccco3)CC2)cc1 (configuration not stated) | 48.3 | -3.4 | 0.5 | -16.2 | 71.1* | 0.3
COC(=O)CSc1nnc(CNc2ccc(Cl)cc2)n1-c1ccccc1 | 26.7 | nt | 0.7 | nt | 53.8* | 0.5
COc1ccc2cc(C(N)=O)/c(=N/NC(=O)c3ccco3)oc2c1 | nt | 2.0 | nt | 1.6 | nt | nt
CCCCC(c1nnnn1Cc1ccco1)N1CCN(C(=O)c2ccco2)CC1 (configuration not stated) | 50.7* | 1.2 | 0.5 | -9.0 | 85.3* | 0.1
Cn1c(N)c(C(=O)COC(=O)CCc2c[nH]c3ccccc23)c(=O)n(C)c1=O | -70.5 | -3.6 | 1.7 | 7.3 | 60.1* | 0.4
COc1ccc(-n2c(CNC(=O)c3cc(OC)c(OC)c(OC)c3)n[nH]c2=S)cc1 | -0.7 | -1.6 | 1 | 2.3 | 3.9 | 1
CCSc1ccc2nnc(-c3cccc(F)c3)n2n1 | 19.8 | 1.1 | 0.8 | -7.8 | 20.1 | 0.8
O=C(NCCCN1CCOCC1)C(C(=O)c1ccccc1)n1ccccc1=O (configuration not stated) | 5.6 | 2.5 | 0.9 | 21.1 | 4.5 | 1
Cc1cc(C)c(S(=O)(=O)Nc2ccc(OCC(=O)O)cc2)c(C)c1 | 38.4 | -5.8 | 0.6 | 18.0 | 21.7 | 0.8
O=C(c1ccco1)N1CCN(C(c2cccs2)c2sc3ncnn3c2O)CC1 (configuration not stated) | 43.5 | 2.2 | 0.6 | -14.5 | 52.0* | 0.5
COC(=O)/C=C1/S/C(=N/NC(=O)c2ccccc2C)NC1=O | 78.3* | -2.6 | 0.2 | -30.1 | 5.6 | 0.9
COC(=O)c1ccc(NS(=O)(=O)N(C)C)cc1 | 78.8* | -3.1 | 0.2 | 0.6 | 87.1* | 0.1
O=C(CSc1nnc2scc(-c3ccccc3)n12)NCC1CCCO1 (configuration not stated) | -10.3 | 0.1 | 1.1 | -9.6 | 14.8 | 0.9
COc1ccc(-c2coc3cc(OC)cc(O)c3c2=O)cc1 | -10.0 | nt | 1.1 | nt | 4.3 | 1
CC1CCCCN1c1nnc(NC(=O)c2cc(-c3ccc(Br)cc3)on2)s1 (configuration not stated) | 61.9* | 8.7 | 0.4 | 60.9 | 16.4 | 0.8
O=C(NCc1ccccc1)c1ccc(CS(=O)(=O)c2ccccc2)o1 | 42.3 | -4.1 | 0.6 | 2.6 | 30.2 | 0.7
Cc1ccc(C)c(C(=O)CSc2nnnn2C(C)C)c1 | 38.3 | -2.9 | 0.6 | -20.8 | 66.2* | 0.3
COc1ccc(Cc2nnc(NC(=O)c3cccc([N+](=O)[O-])c3)s2)cc1 | nt | 42.5 | nt | 19.3 | nt | nt
Clc1ccc(/C=N/c2c(-c3ccc(Cl)cc3)nc3n2CCS3)cc1 | 0.5 | nt | 1 | nt | -0.4 | 1
CCCn1c(=O)c(C(=O)Nc2nnc(CC)s2)c(O)c2ccccc21 | 16.6 | 5.1 | 0.8 | 15.2 | -12.4 | 1.1
CCOc1ccc(C2=Nn3c(nnc3-c3ccccn3)SC2)cc1 | 5.1 | -3.5 | 0.9 | 3.1 | 22.6 | 0.8
O=C(c1cccc(Cl)c1Cl)N1CCN(c2ccccn2)CC1 | 46.4 | -1.4 | 0.5 | -6.3 | 45.3 | 0.5
N#C/C(=C\C1CC2C=CC1C2)c1nc2ccccc2[nH]1 (configuration not stated) | 40.6 | -0.2 | 0.6 | -17.3 | 12.2 | 0.9
CCN(CC)c1nc(C)nc2c1cnn2CCc1ccccc1 | 13.7 | -6.0 | 0.9 | 6.8 | 97.2* | 0
SMILES | CYP2C9 inhib | CD11b adhes enh | CYP2C9 act | Mac1 fbg inh | CYP2C19 inhib | CYP2C19 act
COc1ccc(CCNc2oc(Cc3cccc4ccccc34)nc2C#N)cc1OC | 57.1* | 6.9 | 0.4 | 8.7 | 49.1 | 0.5
Cc1ccc(-c2nc3ccccc3[nH]2)cc1NC(=O)/C=C/c1ccco1 | 79.4* | 0.7 | 0.2 | 9.4 | 47.3 | 0.5
N=c1c2c(-c3ccccc3)c(-c3ccccc3)n(Cc3ccco3)c2ncn1Cc1ccco1 | 83.0* | -8.0 | 0.2 | 18.4 | 66.0* | 0.3
COC(=O)C1=C(C)N(CC2CCCO2)C(=O)/C1=C\c1ccc(O)cc1 (configuration not stated) | 62.7* | -2.9 | 0.4 | 8.9 | 50.0* | 0.5
CCCCSc1nnc([C@H](CC(C)C)NC(=O)OC(C)(C)C)o1 | 55.7* | 1.2 | 0.4 | -10.9 | 61.7* | 0.4
Cc1cc(C)cc(C(=O)N(NC(=O)Nc2ccc(Cl)cc2)C(C)(C)C)c1 | 17.0 | 3.9 | 0.8 | 16.3 | 20.8 | 0.8
CCOC(=O)c1ccc(N2C(=O)c3n[nH]c(C)c3C2c2ccccn2)cc1 (configuration not stated) | 69.3* | 5.6 | 0.3 | -4.3 | 42.1 | 0.6
O=C(CSc1nc(Nc2ccccc2)nc(N2CCOCC2)n1)Nc1ccccc1Cl | 97.0* | 1.6 | 0 | -1.9 | 95.2* | 0
Cn1c(C(=O)Nc2ccc3c(c2)OCCO3)cc2sccc21 | -35.2 | -7.9 | 1.4 | 32.2 | 25.4 | 0.7
Cc1ccc(-n2cc(C(C)(C)C)[nH]c2=S)cc1 | -36.2 | -7.0 | 1.4 | 5.6 | 59.8* | 0.4
O=C1Cc2ccccc2C(=O)N1Cc1ccccc1 | 26.1 | -2.5 | 0.7 | -36.6 | 84.6* | 0.2
O=C1C(C=NCc2ccncc2)=C(O)c2ccccc21 | 84.6* | -3.6 | 0.2 | -13.9 | 75.9* | 0.2
N#Cc1c(-c2ccccc2F)cc(C2CC2)nc1SCC(=O)c1cccs1 | nt | 4.0 | nt | 4.3 | nt | nt
CN(c1ccccc1)S(=O)(=O)c1ccc(NC(=S)NC(=O)c2ccccc2)cc1 | 70.1* | -2.1 | 0.3 | 24.4 | 29.4 | 0.7
CCOc1ccc2nc(NC(=O)CN3CCC(n4nnc5cc(F)ccc54)CC3)sc2c1 | 86.0* | 0.9 | 0.1 | 57.0 | 79.6* | 0.2
COc1ccc(-n2c(Cc3cccn3C)nnc2SCC(=O)NCCc2ccccc2)cc1 | 73.4* | -2.2 | 0.3 | 15.9 | 34.5 | 0.7
Cc1ccc2cc(CN(Cc3cccs3)Cc3nnnn3CC3CCCO3)c(=O)[nH]c2c1 (configuration not stated) | 2.2 | 14.9 | 1 | -1.9 | 29.6 | 0.7
O=C(O)Cn1cc(C(=O)c2cccs2)c2ccccc21 | 16.3 | 2.2 | 0.8 | -1.6 | 1.2 | 1
CC(=O)Nc1ccc(C(=O)CS(=O)(=O)c2ccc(C)cc2)cc1 | 59.2* | -1.4 | 0.4 | -4.4 | 41.2 | 0.6
COc1ccc(-n2c(Cc3cccn3C)nnc2SCC(=O)Nc2ccccc2C)cc1 | 31.2 | 10.7 | 0.7 | -16.8 | 18.2 | 0.8
CC(=O)N(C)c1ccc(NC(=O)c2cnn(C)c2)cc1 | 9.0 | 0.9 | 0.9 | -30.0 | 10.8 | 0.9
